Screening results from PubChem BioAssay.
SMN2 splice up = increases expression of the SMN2 splice variant | HEK293 SMN2-luciferase splicing reporter, luminescence, 30-36 h | Potency, µM (doses to about 46.1 µM), without a hit: at the highest dose activity change, positive = activation, actives largely listed as activators | hit rate 2.8% among 210,000 | AID 1458; also: % of control where 0% means no effect; nearly all actives have a fitted effect of over 55% in size
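HEK293 cells carry an SMN2 minigene-luciferase reporter in which exon 7 inclusion puts luciferase in frame. Cells were seeded at 2000 cells/well, attached for 10-12 hours, then exposed to compounds for 30-36 hours at 37C before ONE-Glo luminescence.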
NPC1 promoter act = NPC1 promoter activation. hit rate 2.4% among 320,000. Huh7 NPC1 promoter luciferase reporter, 24 h. Potency, µM (titrated, usually from 9.22 µM), for inactives: at the highest dose activation, usual class: activators. AID 485313; also: % of control where 0% means no effect; nearly all actives have a fitted effect of over 60% in size
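Luminescence read-out of NPC1 promoter-driven luciferase in stably transfected Huh7 cells; compounds delivered in DMSO and left 24 h at 37C, 5% CO2, qHTS titration format.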
Luc counter = counter-screen: inhibitors of Kinase-Glo firefly luciferase; Potency, µM (doses to about 38.3 µM), inactives show at the top dose activity change, negative = inhibition, hits mostly inhibitors; Q27757; Kinase-Glo luciferase, ATP luminescence, 8 min; hit rate 0.28% among 200,000; also: % is scaled to controls: 0 for no effect and ±100 for the full control effect; nearly all actives have a fitted effect of over 60% in size
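Light output from Kinase-Glo luciferase with luciferin and 10 uM ATP in 50 mM imidazole pH 7.2, KCl, MgCl2, Tween 20, BSA; compound pin-delivered, 8-min ambient incubation, then luminescence read.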
FLuc modulator = inhibits or activates purified firefly luciferase, miR-21 counter-screen; P08659; purified FLuc, Km substrates, luminescence inhibition; Potency, µM (titrated, usually from 57.5 µM), for inactives: at the highest dose activity change, negative = inhibition, most hits filed as inhibitors; hit rate 6.9% among 360,000;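 also: plate controls were vehicle for no effect and reference inhibitor for full effect; nearly all actives have a fitted effect of over 55% in size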
Target sequence (P08659 whole entry, looked up): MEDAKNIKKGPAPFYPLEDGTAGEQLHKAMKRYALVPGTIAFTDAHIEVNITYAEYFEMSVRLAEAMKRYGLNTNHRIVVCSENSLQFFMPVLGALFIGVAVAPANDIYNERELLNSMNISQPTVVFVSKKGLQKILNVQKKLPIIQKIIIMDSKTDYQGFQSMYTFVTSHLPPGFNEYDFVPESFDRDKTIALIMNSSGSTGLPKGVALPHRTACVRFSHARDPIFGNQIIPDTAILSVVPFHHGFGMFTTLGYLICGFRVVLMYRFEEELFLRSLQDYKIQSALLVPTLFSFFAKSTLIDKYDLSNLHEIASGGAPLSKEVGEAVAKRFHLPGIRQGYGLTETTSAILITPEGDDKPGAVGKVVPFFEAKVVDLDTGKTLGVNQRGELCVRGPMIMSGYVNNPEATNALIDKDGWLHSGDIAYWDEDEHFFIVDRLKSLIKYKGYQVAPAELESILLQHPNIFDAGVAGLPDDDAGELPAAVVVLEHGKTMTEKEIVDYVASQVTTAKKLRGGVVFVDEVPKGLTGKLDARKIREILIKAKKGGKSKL
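Purified P. pyralis luciferase, 10 nM final, with Km-level 10 uM D-luciferin and 10 uM ATP in 50 mM Tris acetate pH 7.5, 10 mM Mg acetate, 0.01% Tween-20, 0.05% BSA; 6-point qHTS titration about 60 µM downward; luminescence read.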
Rab9 prom act = activators of Rab9 promoter | Potency, µM (doses to about 9.22 µM), without a hit: at the highest dose activation, negative = inhibition, usual class: activators | Huh7 Rab9 promoter-luciferase reporter, luminescence, 24 h | hit rate 2.8% among 320,000; also: % of control where 0% means no effect; nearly all actives have a fitted effect of over 60% in size
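Huh7 reporter line, Rab9 promoter upstream of luciferase. Compound exposure 24 h at 37 °C in reduced-serum medium with 10% FBS. Read-out: luminescence.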
ELG1 genotox = induces genotoxicity in HEK293T cells with luciferase-tagged ELG1; Potency, µM (doses to about 46 µM), inactives show at the top dose activity change, positive = activation, hits mostly activators; hit rate 1.3% among 330,000; HEK293T ELG1-luciferase reporter, luminescence, 16 h; also: % of control where 0% means no effect; nearly all actives have a fitted effect of over 60% in size
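Quantitative HTS format in 1536-well plates. HEK293T ELG1-luciferase reporter cells receive test compound and are incubated 16 hr at 37 °C, 5% CO2; ONE-Glo added, 30 min room temperature, then luminescence read.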
Numbers without * were called inactive; u = inconclusive; x = no result shown; [ ] = another dose, or the depositor's remark. Compounds with a hit are over-represented: about 7.5% of the library has one in this group of screens. Calls follow the shape of the dose curve; as a rule, active = well fitted curve in the direction sought with a large enough effect; inconclusive = small, poorly fitted or top-dose-only effect, or another doubt; inactive = no such curve, though single readings can be large; an effect the other way counts as inactive or inconclusive. Potency is read from the fitted curve at half-maximal effect.

SMILES | SMN2 splice up | NPC1 promoter act | Luc counter | FLuc modulator | Rab9 prom act | ELG1 genotox
COc1ccc(NC(=O)C(=O)c2cn(CC(=O)N3CCOCC3)c3ccccc23)cc1OC | x | 0% | x | u | -1% | -1%
Cc1ccccc1/C(N)=N/OC(=O)/C=C/c1ccccc1 | u | 25% | -9% | u | u | u
CN1c2ccsc2/C(=N/Nc2ccc(F)cc2)CS1(=O)=O | u | u | 1% | 19µM* | u | u
N#Cc1c(NC(=O)c2cccnc2)sc2c1CCC2 | 3% | -16% | -6% | 9.5µM* | -5% | u
COc1ccc(OCc2cc(C(=O)NC(C)Cc3ccccn3)no2)c(Cl)c1 (stereo not drawn) | x | 14% | x | 12µM* | 19% | 5%
COc1ccccc1-c1nc2cc(NC(=O)c3ccccc3Cl)ccc2o1 | 11% | x | x | 5.4µM* | x | x
CCCc1nc2c(sc3nc4c(cc32)COC(C)(C)C4)c(=O)n1Cc1ccco1 | -17% | -2% | 3% | -1% | -3% | -3%
COc1cc(C(=O)OCCCN(C)C)cc(OC)c1OC | x | -2% | x | 3% | -6% | -1%
COC(=O)c1ccc(Cn2c(SCc3ccccc3)nc3ccncc32)cc1 | 5% | x | x | -18% | x | x
Cc1ccc(OCc2cc(C(=O)N(C)CC3CCOCC3)no2)cc1C | x | 2.8µM* | x | 12µM* | 3.2µM* | u
CCOc1cc(C2NN=C(c3ccccc3)S2)ccc1OCc1ccccc1Cl (stereo not drawn) | 158% | u | -19% | 7.6µM* | u | u
O=C(Nc1ccc(Br)cc1)c1cc(-c2ccncc2)nc2ccccc12 | x | x | x | x | x | -2%
CCOc1ccc(/C=C/c2nc3ccccc3n2S(=O)(=O)c2ccc(Br)cc2)cc1 | 2.8µM* | x | x | 0.85µM* | x | x
Cc1cc(C(=O)CN2C(=O)c3ccccc3S2(=O)=O)c(C)n1CC1CCCO1 (stereo not drawn) | -68% | -48% | 0% | 7.6µM* | -42% | -18%
COc1ccc(N/C(C)=C/C(=S)Nc2ccccc2)cc1 | 11% | 2% | -1% | 11µM* | 2% | 12%
Cc1cc(=O)oc2cc(OC(=O)c3ccccc3)ccc12 | 8% | -1% | -5% | 5.4µM* | 1% | -7%
CCCCC/C=C\C/C=C\CCCCCCCC(=O)NC(C)C(=O)O (stereo not drawn) | 2% | x | -1% | x | x | x
COc1cccc2c1C(=O)c1c(O)c3c(c(O)c1C2=O)C[C@@](O)(C(=O)CO)C[C@@H]3OC1C[C@@H](N)[C@H](O)[C@H](C)O1 (stereo partly drawn) | x | x | -13%[39.9 µM] | x | x | x
COc1ccc(/C=C/C(=O)c2cccs2)c(OC)c1 | x | x | -20% | x | x | x
CCOc1cccc(C(=O)Nc2ccc3c(c2)OCCO3)c1 | x | u | x | 1.5µM* | u | 2.3µM*
Cc1ccc2oc(-c3cccc(NC(=O)Cn4cnc5c(=O)n(C)c(=O)n(C)c54)c3)nc2c1 | -26% | 13% | -5% | 3.8µM* | 18% | 17%
O=C(N/N=C/c1ccc(F)cc1)c1sccc1OCc1ccc(F)cc1 | 4% | -18% | -4% | 9.5µM* | -8% | 12%
COc1ccc(N2CCN(S(=O)(=O)c3c(C)nc4sc(C)cn4c3=O)CC2)cc1 | x | x | x | -2% | x | x
c1ccc(-c2cn3nc(-c4ccccc4)cnc3n2)cc1 | 2µM* | 0.63µM* | -6% | 0.21µM* | 0.45µM* | u
COc1ccccc1Nc1cc(C(=O)NCc2cccnc2)c2ccccc2n1 | x | -2% | x | 8.5µM* | 4% | 0%
SMILES | SMN2 splice up | NPC1 promoter act | Luc counter | FLuc modulator | Rab9 prom act | ELG1 genotox
CC1CCCCN1c1cc2c(cc1F)c(=O)c(S(=O)(=O)c1ccccc1)cn2Cc1ccccc1 (stereo not drawn) | x | x | x | -4% | x | x
Cc1ccc(CNC(=O)C2(S(=O)(=O)c3ccccc3)CC=CC2)cc1 | x | 4µM* | x | 15µM* | 4µM* | u
COc1cc(/C=C/c2nc3ccccc3c(=O)[nH]2)cc(Cl)c1O | x | 15% | x | -7% | 0% | 2%
COc1ccccc1CNC(=O)c1ccc2nc(-c3ccccc3)c(-c3ccccc3)nc2c1 | x | x | x | -19% | x | x
CN(C)c1ccc(C(CNS(=O)(=O)c2ccc(Br)cc2)N2CCCC2)cc1 (stereo not drawn) | x | x | x | -4% | x | x
CC(=O)c1cccc(OCc2cc(C(=O)NCc3nc(C)c(C)s3)no2)c1 | x | u | x | 17µM* | u | u
COc1ccc(C(=O)/C=C/Nc2ccc(NC(C)=O)cc2)cc1OC | -1% | -4% | -1% | u | -5% | 4%
CC(C)(C)C(=O)Nc1ccc(C(=O)Nc2cccc(Oc3ccc(C(=O)O)c(C(=O)O)c3)c2)cc1 | x | 4% | x | 1.5µM* | 0% | -4%
CCN(c1ccc(NC(=O)CN2C(=O)NC3(CCOc4ccccc43)C2=O)cc1)C(C)C (stereo not drawn) | -9% | -3% | 22% | 17µM* | -2% | 1%
Cc1nn(-c2ccccc2)c(Cl)c1/C=N/NC(N)=O | x | 18% | x | u | 18% | u
Cc1nc(/C=C/c2ccccc2)[nH]c(=O)c1-c1ccccc1 | 2.8µM* | u | -2% | 1.9µM* | 0.63µM* | u
CC1CCC/C(=N/Nc2nc3ccccc3s2)C1 (stereo not drawn) | 11µM* | 22% | -12% | 0.85µM* | 3.5µM* | u
Cn1ccnc1SCC(=O)c1cc2ccccc2o1 | 3% | u | 8% | 9.5µM* | u | u
Cc1cc(=O)oc2cc(OCC(=O)c3ccccc3)ccc12 | x | 0% | x | -16% | 11% | 0%
Cc1ccc(C)c(N2CCN(S(=O)(=O)c3ccc(-c4coc(C)n4)cc3)CC2)c1 | x | x | x | 0% | x | x
COc1ccc(N/C(C)=C/C(=O)c2ccccc2)cc1 | 13µM* | u | -1% | 3µM* | 2.8µM* | u
O=C(Nc1nccs1)c1cc(Cl)ccc1[N+](=O)[O-] | -16% | 0% | 3% | 2% | 2% | -5%
CCc1ccc(OCC(=O)Nc2cccc3nsnc23)cc1 | -3% | -2% | -2% | 17µM* | -6% | 3%
COC1=C/C(=C/c2c(N)n3nc(CC(=O)N4CCCC4)sc3nc2=O)C=CC1=O | x | 2% | x | 3% | 0% | 0%
CCN(CC)S(=O)(=O)c1cc(C(=O)Nc2cc(C)[nH]n2)ccc1Cl | x | 2.2µM* | x | 8.5µM* | 2.5µM* | u
COC(=O)c1ccc(C(=O)Nc2ccc3nc(-c4ccncc4)[nH]c3c2)cc1 | x | -6% | x | -5% | -5% | -1%
CC(C)N1CCc2c(sc(NC(=O)c3ccc4ccccc4c3)c2C(N)=O)C1 | x | -4% | x | 6µM* | 2% | 9%
O=C(Nc1ccc(F)cc1)NC1CCN(Cc2ccccc2)CC1 | -6% | -6% | 2% | 4% | -7% | -7%
CCOC(=O)c1ccc(NC(=O)c2ccc3c(c2)C(=O)N(CC2CCCO2)C3=O)cc1 (stereo not drawn) | x | 1% | x | -11% | -2% | -8%
O=C(NC1=NCCS1)c1ccc(Cl)cc1 | x | 1.6µM* | x | 11µM* | 2µM* | 10µM*
Cc1cccc(-c2nc(SCC(=O)NCc3ccco3)c3c(=O)n(C)c(=O)n(C)c3n2)c1 | x | x | x | 0% | x | x
